Compound activity as filed in PubChem BioAssay.
TTR transcr act: TTR transcription activators in neuroblastoma reporter cells, primary screen, cell-based, luminescence, SH-SY5Y, TTR promoter Gaussia luciferase. AID 1117267, 2014. activation, % at 16.7 µM. hit rate 1.3% among 92,000. 100% = recombinant luciferase protein wells;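 active = activation above the mean of all tested compounds plus 3 SD, cut at about 9.5% in these data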;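 also: cells exposed to compounds for one day before reading; 0% = median of all test compound wells on the plate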
* marks the source's active call; other numbers are inactive results. Many of the other results were omitted from the sample, so hits are more common in it than they were.

SMILES | TTR transcr act
CC(=O)N(Cc1ccco1)C1(C(=O)NC2CCCCC2)CCCCC1 | 10*
CC[C@@H](C)[C@H](NC(=O)OCc1ccccc1)c1nnc([C@@H](NC(=O)OCc2ccccc2)[C@@H](C)CC)o1 | 11*
CCCc1nc2sc3c(c2c(=O)[nH]1)CCCC3 | -1
O=C(COc1ccc(S(=O)(=O)N2CCCC2)cc1Cl)NCc1ccc2c(c1)OCO2 | 14*
CC(C)C[C@H](NC1(C(=O)NC2CCCCC2)CCN(C)CC1)C(=O)NCC(c1ccccc1)c1ccccc1 | -4
COc1ccc(Cn2ccc3ccc(-c4ccc5ccn(C(=O)c6ccccc6)c5c4)cc32)cc1 | -1
CC(C)CC(c1nnnn1Cc1ccccc1)N1CCC(C(N)=O)CC1 (stereo not given) | 18*
O=C(CCN1C(=O)COc2ccccc21)N1CCN(c2ccccn2)CC1 | -1
C[C@H]1[C@@H](c2ccccc2)OC(O)([C@H](Cc2ccccc2)NC(=O)OC(C)(C)C)CN1C (stereo not given in full) | 1
COc1ccccc1C(=O)N1CCc2ccccc21 | -2
COC(=O)c1ccc(Cn2ccc3ccc(-c4ccc5ccn(C(=O)c6ccccc6OC)c5c4)cc32)cc1 | 2
Brc1ccc(-c2c(-c3ccsc3)sc3ccccc23)cn1 | -1
Cn1cccc1/C=N/n1c(-c2ccc(Cl)cc2)n[nH]c1=S | -5
COC(=O)CC[C@@H](/C=C/C(=O)OC(C)(C)C)Sc1ccc(C(C)(C)C)cc1 | 4
CCN1CCN(c2nc(Nc3ccccc3)nc(N)c2[N+](=O)[O-])CC1 | -1
CCCC1CCC2(CC1)CCC2OC(=S)NCc1cccc(F)c1 (stereo not given) | 0
O=C1CCC[C@H]2C[C@H](NCc3ccc(F)cc3F)CC[C@]23CCCN13 | -1
O=C(CSc1nnc(Cc2ccccc2)n1-c1cccc(Cl)c1)N1CCOCC1 | 22*
S=C(c1nc2ccccc2[nH]1)N1CCOCC1 | 10.0*
C=CCN1C(=O)[C@H](CC(=O)NCCCOCCCC)[C@@]2(C(=O)OCC)CCCC=C12 | 0
Nc1[nH]c(C(=O)c2ccccc2)c(-c2ccc(Cl)cc2)c1C(=O)NCCC1=CCCCC1 | 0
CO[C@H]([C@H](C)/C=C/N(C)C=O)[C@@H](C)C(=O)CC[C@H](C)[C@H](O)[C@H](C)[C@H]1OC(=O)/C=C/C(C)=C/C[C@H](O)C[C@@H]2C=CC[C@@H](C[C@H](OC)[C@@]3(CO3)[C@@H](OC)C[C@@H](OC)[C@@H]1C)O2 | -1
Cc1ccc(N=C2SC(C(=O)Nc3ccc(OC(F)(F)F)cc3)C(N)=C2C(=O)Nc2c(C)cc(C)cc2C)cc1 (stereo not given) | 9.8*
O=C(Cn1ccc(C(F)(F)F)n1)N/N=C/c1cccs1 | -1
CCOC(=O)c1ccc(NC(=O)c2cccc(C)c2[N+](=O)[O-])cc1 | 1
SMILES | TTR transcr act
CC(C)(C)S(=O)N1Cc2cc(CO)cc(-c3ccccc3)c2[C@H]1CCO (stereo not given in full) | 0
C=C(C)Cn1c(Sc2nnc(C)s2)nc2c1c(=O)[nH]c(=O)n2C | 12*
O=C(NC12CC3CC(CC(C3)C1)C2)c1ccccc1O | 9.9*
O=S1(=O)c2c(cccc2N2CC[C@H](O)C2)O[C@H]2CCN1C2 | 1
COc1cc(C(=S)N2CCCC2)ccc1O | 1
CC1(c2nnnn2-c2ccc3ccccc3c2)CSCC(=O)N1C1CC1 (stereo not given) | 0
O=C(c1ccc(COCC(F)(F)F)o1)N1CCCCCC1 | -1
Clc1ccc([C@H]2OC[C@@]3(CNCc4ccccc4)CS[C@H](c4ccc(Cl)cc4)N23)cc1 | 0
CC(C)CNC(=O)OCc1cn(Cc2cc(F)ccc2F)nn1 | 2
CC(C)(C)c1cnnn1-c1ccc(NC(=O)c2ccc3c(c2)OCO3)cc1 | -1
CCOc1ncccc1C(=O)Nc1ccccc1N1CCOCC1 | -2
COc1ccc2[nH]c3c(c2c1)CCN[C@]31C(=O)N(Cc2cn(Cc3ccccc3)nn2)c2ccccc21 | 2
CC(C)C[C@H](NC(=O)OC(C)(C)C)C(=O)N[C@@H](CO)[C@H](O)[C@@H]1C[C@@H]1C(=O)N1CCCC1 | 10*
O=C(Nc1ccccc1C(F)(F)F)OC1CC2CC1[C@H]1CCCCN1C2 (stereo not given in full) | -2
CCC(C)[C@H](NC(=O)OC(C)(C)C)C(=O)N[C@@H](Cc1ccccc1)C(=O)OC (stereo not given in full) | 2
Cc1ccc(/C=N/n2c(-c3ccncc3)n[nH]c2=S)cc1 | 1
NC(=O)c1c(N)[nH]c(C(=O)c2ccccc2)c1-c1cccc2ccccc12 | 3
CCCN1CNc2c(c(=O)[nH]c(=S)n2CCc2cccc(Cl)c2Cl)C1 | 2
C[C@H]1[C@@H](OC(=O)Nc2cccc(C(F)(F)F)c2)CC[C@@]23CCCN2C(=O)CCC[C@@H]13 | -1
CC(C)OC(=O)C1C(=O)CC(C)(O)C(C(=O)OC(C)C)C1c1cccnc1 (stereo not given) | 12*
CCOCCCNCC(=O)Nc1ccccc1N1CCOCC1 | 21*
COc1cc(C(=O)NCCC(=O)NCCCN2CCCCC2)cc(OC)c1OC | 20*
O=C(Cc1ccc2c(c1)OCO2)N1CCC(n2nc(-c3ccccc3)oc2=O)CC1 | -1
CC(C)(C)c1cc(C(=O)CCN2CCOCC2)cc(C(C)(C)C)c1O | -4
Cc1cc(C)c(NC(=O)COC(=O)C2CCCO2)c(C)c1 (stereo not given) | 0
SMILES | TTR transcr act
O=C(OCC#CCSc1nnc(-c2cccc3ccccc23)o1)c1ccc(Cl)c(C(F)(F)F)c1 | 0
C=CCCC(=O)N[C@H]1CC[C@@]23CCCN2C(=O)CCC[C@H]3[C@H]1C | 0
CC1(C)O[C@H]2CC(=O)OC[C@]23[C@H]2CC[C@@]4(C)[C@H](c5ccoc5)OC(=O)[C@H]5O[C@]54[C@]2(C)[C@@H](O)C[C@@H]13 | -2
C[C@H]1CN=C(N(C)C)N1CCC1CCCC1 | -2
O=C1CCC[C@H]2Cc3nc4ccccc4cc3C[C@]23CCCN13 | 2
NC(=O)COC(=O)c1cc(=O)[nH]c2ccccc12 | 0
CC(C)C[C@H](NC(C)(C)C(=O)NC1CCCCC1)C(=O)NCC(c1ccccc1)c1ccccc1 | -1
CCCCOC(=O)CCN1C(=O)/C(=C/c2ccccc2)SC1=S | 1
COc1ccc(S(=O)(=O)NCc2cccnc2)c(Cl)c1Cl | 3
C[C@H]1C(c2ccccc2F)O[C@]2(C[C@H](O)c3ccccc3O2)C[C@@H]1O (stereo not given in full) | 3
O=C(NCCc1nc2ccccc2[nH]1)c1cccc(Br)c1 | 4
c1nc(NCC2CCCOC2)c2cc(-c3ccc4c(c3)OCO4)ccc2n1 (stereo not given) | 0
S=c1nc(-c2ccccc2)n(CCN2CCOCC2)c2c1CCCC2 | -1
CC(C)c1ccc(OCC(=O)Nc2ccncc2)cc1 | -1
CCCC[C@H](C(=O)N(C)c1ccccc1)[C@@H](O)c1ccc(Cl)cc1 | 0
COc1ccc(C(c2nnnn2Cc2cccs2)N2CCC(C(N)=O)CC2)c(OC)c1 (stereo not given) | 1
COc1ccc(CN(C)CCCn2ccc(N)nc2=O)cc1OC | 0
Cn1nc(CC(=O)NC2CCCCCC2)c2ccccc2c1=O | 1
COC(=O)[C@]12C[C@H](CC(=O)NCC34CC5CC(CC(C5)C3)C4)C(=O)N(CCc3ccc(OC)c(OC)c3)C1=C[C@H](COCc1ccccc1)O[C@@H]2C | -2
